# According to PubChem BioAssay (NCI):
# Compounds without any hit were thinned out: in the full panel of roughly 83,000, 20% have a hit.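 The test compound was applied at a single concentration to cells in 96-well plates for 48 hours, and percent growth was recorded.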 Values without a mark were called inactive. The source made the active and inactive calls. Rule for the calls: active = growth percent below 10; inactive = the rest.
# Legend:
# Experiment in all cases: NCI-60 one-dose screen, 48 h (100 = growth as untreated, 0 = no growth, -100 = all killed)
# Conditions in all cases: 10 µM unless noted
# HCT-15 colon = tested on: HCT-15 colon
# HT29 colon = tested on: HT29 colon
# SNB-75 CNS = tested on: SNB-75 CNS
# SNB-19 CNS = tested on: SNB-19 CNS
# U251 CNS = tested on: U251 CNS
# PC-3 prostate = tested on: PC-3 prostate
# SK-MEL-5 melanoma = tested on: SK-MEL-5 melanoma
# UACC-62 melanoma = tested on: UACC-62 melanoma
# LOX IMVI melanoma = tested on: LOX IMVI melanoma
# SK-MEL-28 melanoma = tested on: SK-MEL-28 melanoma
SMILES,growth (HCT-15 colon),growth (HT29 colon),growth (SNB-75 CNS),growth (SNB-19 CNS),growth (U251 CNS),growth (PC-3 prostate),growth (SK-MEL-5 melanoma),growth (UACC-62 melanoma),growth (LOX IMVI melanoma),growth (SK-MEL-28 melanoma)
N#Cc1nc(-c2ccccc2)oc1S(=O)(=O)N1CCN(c2ccccc2)CC1,44.2%,86.5%,66.7%,99.6%,98.9%,94.9%,90%,84.4%,39.7%,106%
COC1=CC(c2ccc[nH]2)=N/C1=C\c1[nH]c(C)c(C)c1CCC(=O)OCc1ccccc1,-32.2% (active),5.68% (active),-2.99% (active),21%,-40.4% (active),-27.2% (active),-89.2% (active),-54.7% (active),-62.9% (active),-32.6% (active)
O=c1[nH]c(Cc2nc3ccccc3s2)nc2cc(Br)ccc12,61.7%,43.7%,82.1%,82.2%,81.9%,60.9%,80.6%,2.81% (active),27.8%,55.1%
CCC(=O)Oc1ccc(-c2ccccc2)cc1Br,105%,101%,95.1%,112%,103%,95.4%,98.3%,109%,107%,110%
Nc1nc2ccccc2c2c(=O)c3cccc(Cl)c3sc12,59%,92.7%,89.2%,92.6%,77.3%,78.5%,96.3%,85.7%,90.2%,108%
CNC(=O)c1ccccc1Oc1nc(Nc2cc(OC)c(OC)c(OC)c2)ncc1Br,59.9%,45.1%,53.1%,94.9%,57.6%,61.4%,80%,50.7%,21.8%,80.5%
CCN(CC)Cc1cc(C=C2C(=O)NC(=S)NC2=O)cc(OC)c1O,105%,108%,99.1%,98.6%,98.6%,102%,106%,96.5%,105%,107%
Nc1nc2ccccc2c2c1S(=O)(=O)c1ccc(Cl)cc1C2=O,1.95% (active),7.01% (active),24.5%,48.8%,11.9%,16.5%,28.5%,24.7%,8.26% (active),34.5%
Cn1c(I)c(C#CCO[Si](C)(C)C(C)(C)C)c(=O)[nH]c1=O,91%,113%,99.9%,104%,109%,96.5%,103%,101%,99.9%,30.7%
CC(=O)c1c(C)nc2ccccc2c1/C=C/c1ccc(F)cc1,84.8%,90.7%,82.4%,93%,86.7%,79.1%,69.5%,74.9%,81.4%,114%
COc1c(B(O)O)cccc1-c1nc2c(F)cc3[nH]ncc3c2c2c1CCCC2,0.465% (active),6.27% (active),-87.8% (active),6.94% (active),13.6%,13.8%,-26.3% (active),2.47% (active),-35.2% (active),2.91% (active)
O=C(N/N=C/c1c(Cl)cccc1Cl)c1cccnc1Nc1cccc(C(F)(F)F)c1,26%,40.4%,63.1%,27.7%,16.4%,24.3%,20.5%,17.2%,25.8%,107%
CN(C)CC(C)(C)C(=O)/C=C/c1ccccc1,-47.6% [25 µM] (active),-16.7% [25 µM] (active),-13.7% [25 µM] (active),-1% [25 µM] (active),-41.5% [25 µM] (active),-34.4% [25 µM] (active),-86.8% [25 µM] (active),-73.6% [25 µM] (active),-84.8% [25 µM] (active),-61.6% [25 µM] (active)
O=C1c2ccc3c4c5ccc(c24)C(=O)N1CCCOCCCCOCCCNCc1ccc(cc1)CNCCCOCCCCOCCCN(C3=O)C5=O,-41% (active),-18.7% (active),98.1%,-2.17% (active),-78.3% (active),6.2% (active),-99.9% (active),-90.3% (active),-87.8% (active),-24.1% (active)
